Laboratory results: the supplement of paper PMC3545927
Some of the results follow. The true hit rate is not given.

Molecular target: furin, P09958
Assay: furin cleavage Z-score vs untreated control; higher = more cleavage, active = 3.5 or more, inactive = 1 or less, 8 variable residues between constant flanks
Experimental: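 Multiplexed peptide-cDNA fusion cleavage assay. 8-mer variable peptides flanked by constant Cys-Ala (N-term) and Ala-Gly-Asn-Ala-Ser-Ala-Ser-Ala (C-term) and conjugated to a cDNA oligonucleotide were bead-immobilised via the N-terminus. They were treated with purified furin at a 1:10 enzyme:substrate ratio in 50 mM HEPES pH 7.5, 1 mM CaCl2, 100 mM NaCl for 7.5, 15 or 30 min. Released cDNA was counted by next-generation sequencing, and log counts versus no-furin controls were lowess-adjusted and converted to robust Z-scores.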

Sequence of furin, P09958 (P09958 whole entry): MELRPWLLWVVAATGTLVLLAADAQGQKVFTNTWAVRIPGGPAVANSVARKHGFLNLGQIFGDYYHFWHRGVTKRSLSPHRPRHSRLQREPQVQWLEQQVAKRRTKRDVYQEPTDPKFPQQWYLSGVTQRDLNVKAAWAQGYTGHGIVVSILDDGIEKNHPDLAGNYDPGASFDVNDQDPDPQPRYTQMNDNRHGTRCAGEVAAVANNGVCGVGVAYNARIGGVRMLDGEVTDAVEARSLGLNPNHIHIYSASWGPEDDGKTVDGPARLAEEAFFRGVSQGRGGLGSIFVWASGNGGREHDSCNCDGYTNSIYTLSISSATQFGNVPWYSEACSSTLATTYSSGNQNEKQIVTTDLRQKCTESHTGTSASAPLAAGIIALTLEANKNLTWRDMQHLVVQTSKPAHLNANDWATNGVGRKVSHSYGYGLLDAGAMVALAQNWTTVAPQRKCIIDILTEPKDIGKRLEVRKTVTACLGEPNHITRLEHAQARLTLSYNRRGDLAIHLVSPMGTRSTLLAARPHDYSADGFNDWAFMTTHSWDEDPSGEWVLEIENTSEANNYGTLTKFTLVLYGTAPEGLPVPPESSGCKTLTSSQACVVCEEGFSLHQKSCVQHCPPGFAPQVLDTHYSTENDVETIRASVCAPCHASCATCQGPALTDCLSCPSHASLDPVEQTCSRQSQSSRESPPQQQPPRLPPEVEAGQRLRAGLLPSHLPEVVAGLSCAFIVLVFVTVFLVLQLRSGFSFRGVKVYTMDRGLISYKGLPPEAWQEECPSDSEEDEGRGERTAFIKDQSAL

Sequence: CATTKCSGSWAGNASASA [HC1874]
- furin cleavage Z-score (7.5 min): -0.691 (inactive)
- furin cleavage Z-score (15 min): -0.337 (inactive)
- furin cleavage Z-score (30 min): -0.205 (inactive)

Sequence: CASKSRSSRSAGNASASA [FS-501]
- furin cleavage Z-score (7.5 min): 8.19 (active)
- furin cleavage Z-score (15 min): 9.38 (active)
- furin cleavage Z-score (30 min): 7.93 (active)

Sequence: CANKSRESRPAGNASASA [FS-1469]
- furin cleavage Z-score (7.5 min): -0.557 (inactive)
- furin cleavage Z-score (15 min): -0.538 (inactive)
- furin cleavage Z-score (30 min): -0.178 (inactive)

Sequence: CATLSRSSRSAGNASASA [FS-1292]
- furin cleavage Z-score (7.5 min): 6.97 (active)
- furin cleavage Z-score (15 min): 8.07 (active)
- furin cleavage Z-score (30 min): 7.37 (active)

Sequence: CANKSRSSRSAGNASASA [FS-180]
- furin cleavage Z-score (7.5 min): 8.13 (active)
- furin cleavage Z-score (15 min): 8.25 (active)
- furin cleavage Z-score (30 min): 6.67 (active)

Sequence: CASGSRSSRSAGNASASA [FS-1409]
- furin cleavage Z-score (7.5 min): 0.457 (inactive)
- furin cleavage Z-score (15 min): 1.76
- furin cleavage Z-score (30 min): 2.85

Sequence: CAPRTCRNMWAGNASASA [HC1185]
- furin cleavage Z-score (7.5 min): -0.106 (inactive)
- furin cleavage Z-score (15 min): 1.74
- furin cleavage Z-score (30 min): 0.874 (inactive)

Sequence: CAMEEDSQHLAGNASASA [HC12]
- furin cleavage Z-score (7.5 min): 1.39
- furin cleavage Z-score (15 min): -0.675 (inactive)
- furin cleavage Z-score (30 min): -1.53 (inactive)

Sequence: CADLLVGSATAGNASASA [HC292]
- furin cleavage Z-score (7.5 min): -0.794 (inactive)
- furin cleavage Z-score (15 min): -0.376 (inactive)
- furin cleavage Z-score (30 min): -2.04 (inactive)

Sequence: CAEVPCHRISAGNASASA [HC2384]
- furin cleavage Z-score (7.5 min): -0.484 (inactive)
- furin cleavage Z-score (15 min): 0.399 (inactive)
- furin cleavage Z-score (30 min): 0.761 (inactive)

Sequence: CASWGRVWRAAGNASASA [FS-1420]
- furin cleavage Z-score (7.5 min): 0.424 (inactive)
- furin cleavage Z-score (15 min): -1.01 (inactive)
- furin cleavage Z-score (30 min): 0.706 (inactive)

Sequence: CASLGRAKRAAGNASASA [FS-1569]
- furin cleavage Z-score (7.5 min): 5.19 (active)
- furin cleavage Z-score (15 min): 5.19 (active)
- furin cleavage Z-score (30 min): 3.67 (active)

Sequence: CAKHQRAKRAAGNASASA [FS-1130]
- furin cleavage Z-score (7.5 min): 5.65 (active)
- furin cleavage Z-score (15 min): 4.42 (active)
- furin cleavage Z-score (30 min): 4.22 (active)

Sequence: CARDQRSVLAAGNASASA [FS-2206]
- furin cleavage Z-score (7.5 min): -0.0379 (inactive)
- furin cleavage Z-score (15 min): -0.365 (inactive)
- furin cleavage Z-score (30 min): 2.37

Sequence: CASLLSPRPIAGNASASA [HC736]
- furin cleavage Z-score (7.5 min): 0.821 (inactive)
- furin cleavage Z-score (15 min): -0.642 (inactive)
- furin cleavage Z-score (30 min): -0.193 (inactive)

Sequence: CAAVRTKLKLAGNASASA [HC1635]
- furin cleavage Z-score (7.5 min): -0.516 (inactive)
- furin cleavage Z-score (15 min): 0.293 (inactive)
- furin cleavage Z-score (30 min): 1.05

Sequence: CARRKKQVGTAGNASASA [FS-2450]
- furin cleavage Z-score (7.5 min): -0.127 (inactive)
- furin cleavage Z-score (15 min): 1.03
- furin cleavage Z-score (30 min): 0.188 (inactive)

Sequence: CARRKRKNKTAGNASASA [FS-1968]
- furin cleavage Z-score (7.5 min): 0.116 (inactive)
- furin cleavage Z-score (15 min): -2.04 (inactive)
- furin cleavage Z-score (30 min): -0.0117 (inactive)

Sequence: CARRKRNVNTAGNASASA [FS-2068]
- furin cleavage Z-score (7.5 min): 9.71 (active)
- furin cleavage Z-score (15 min): 10.9 (active)
- furin cleavage Z-score (30 min): 8.02 (active)

Sequence: CARKKRNVNFAGNASASA [FS-3158]
- furin cleavage Z-score (7.5 min): 10.3 (active)
- furin cleavage Z-score (15 min): 10.5 (active)
- furin cleavage Z-score (30 min): 8.52 (active)

Sequence: CARKKRIFNLAGNASASA [FS-2693]
- furin cleavage Z-score (7.5 min): 0.592 (inactive)
- furin cleavage Z-score (15 min): 0.839 (inactive)
- furin cleavage Z-score (30 min): 0.689 (inactive)

Sequence: CAMEECSQYLAGNASASA [HC1749]
- furin cleavage Z-score (7.5 min): 0.871 (inactive)
- furin cleavage Z-score (15 min): 2.54
- furin cleavage Z-score (30 min): 0.195 (inactive)

Sequence: CAPVVVGTTDAGNASASA [HC417]
- furin cleavage Z-score (7.5 min): -0.513 (inactive)
- furin cleavage Z-score (15 min): 0.318 (inactive)
- furin cleavage Z-score (30 min): -0.373 (inactive)

Sequence: CAEVVTSVWVAGNASASA [HC2210]
- furin cleavage Z-score (7.5 min): -1.35 (inactive)
- furin cleavage Z-score (15 min): -0.635 (inactive)
- furin cleavage Z-score (30 min): 0.276 (inactive)

Sequence: CARPRRDCVAAGNASASA [FS-2440]
- furin cleavage Z-score (7.5 min): 5.46 (active)
- furin cleavage Z-score (15 min): 5.89 (active)
- furin cleavage Z-score (30 min): 6.25 (active)

Sequence: CARPRRDAAEAGNASASA [FS-2741]
- furin cleavage Z-score (7.5 min): 8.33 (active)
- furin cleavage Z-score (15 min): 11 (active)
- furin cleavage Z-score (30 min): 8.31 (active)

Sequence: CARPRRDAEPAGNASASA [FS-1762]
- furin cleavage Z-score (7.5 min): 10.8 (active)
- furin cleavage Z-score (15 min): 12.9 (active)
- furin cleavage Z-score (30 min): 9.93 (active)

Sequence: CARPRRLLQAAGNASASA [FS-2165]
- furin cleavage Z-score (7.5 min): -1.03 (inactive)
- furin cleavage Z-score (15 min): -0.941 (inactive)
- furin cleavage Z-score (30 min): -0.713 (inactive)

Sequence: CARPRRDSAGAGNASASA [FS-2500]
- furin cleavage Z-score (7.5 min): 0.906 (inactive)
- furin cleavage Z-score (15 min): -0.366 (inactive)
- furin cleavage Z-score (30 min): 0.714 (inactive)
